This is a sample that favours compounds with a hit; in the whole collection about 2.6% have one here.
SmPrx2 inh = blocks S. mansoni peroxiredoxin 2 enzymatic activity | AID 448 | S. mansoni Prx2 activity coupled to TGR/GSH (TGR is thioredoxin glutathione reductase), NADPH fluorescence loss, qHTS | Potency, µM | 65,000 compounds, 0.07% hits
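Purified S. mansoni TGR and Prx2 in pH 7.4 phosphate buffer with EDTA and Tween-20 were preincubated with compounds for 15 min. Further NADPH/GSH was added, then a 2.5 mM H2O2 aliquot initiated turnover, followed kinetically by NADPH fluorescence.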
AmpC inh det = inhibitors of E. coli AmpC beta-lactamase with detergent. Potency, µM (titrated, usually from 28.7 µM), inactives show top-dose activity change, negative = inhibition. AID 584. P00811. 71,000 compounds, 0.09% hits. purified AmpC, nitrocefin hydrolysis with detergent; active = well fitted curve in the direction sought with a large enough effect; inconclusive = small, poorly fitted or top-dose-only effect; also: % is scaled to controls: 0 for no effect and ±100 for the full control effect
Target sequence (P00811 whole entry, looked up): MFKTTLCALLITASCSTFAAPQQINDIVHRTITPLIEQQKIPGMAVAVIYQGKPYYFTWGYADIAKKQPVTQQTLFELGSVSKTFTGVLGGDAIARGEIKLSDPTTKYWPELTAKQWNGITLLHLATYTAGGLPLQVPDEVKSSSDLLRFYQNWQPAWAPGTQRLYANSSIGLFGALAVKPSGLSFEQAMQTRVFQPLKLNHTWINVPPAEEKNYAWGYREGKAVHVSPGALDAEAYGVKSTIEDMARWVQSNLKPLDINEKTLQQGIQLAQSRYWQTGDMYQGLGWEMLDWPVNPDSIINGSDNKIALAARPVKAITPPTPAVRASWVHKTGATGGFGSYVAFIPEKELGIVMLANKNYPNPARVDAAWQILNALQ
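E. coli AmpC (5.3 nM) in 20 mM phosphate pH 7.0 with 0.01% Triton X-100, preincubated 15 min RT with compound; nitrocefin (2 uL of 800 uM stock) hydrolysis followed by 480 nm absorbance every 20 s over 4 min.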
LT uptake inh = inhibitors of anthrax lethal toxin internalization. Potency, µM (titrated, usually from 40 µM), for inactives: at the highest dose activity change, negative = inhibition, hits mostly inhibitors. 70,000 compounds, 0.67% hits. Cells, anthrax lethal toxin internalization, FRET ratio (460/530). AID 912; also: % is scaled to controls: 0 for no effect and ±100 for the full control effect; nearly all actives have a fitted effect of over 50% in size
AmpC inh no det = AmpC beta-lactamase inhibition, detergent-free assay; P00811; AmpC nitrocefin hydrolysis, absorbance 480 nm, no detergent; Potency, µM (top dose mostly 28.7 µM), for the others: top-dose activity change, negative = inhibition; 71,000 compounds, 1.8% hits; also: % of control where 0% means no effect
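AmpC in 20 mM phosphate buffer pH 7.0 was preincubated 15 min at room temperature with compounds. Nitrocefin (800 uM stock) was then added and hydrolysis followed at 480 nm every 20 s for 4 min.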
An asterisk follows results filed as active; ? = inconclusive; . = not tested or not shown; ! = not confirmed by another sample; [ ] = remark or other dose. Unless noted, calls follow the shape of the full dose curve. Potency is read from the fitted curve at half-maximal effect.

SMILES	SmPrx2 inh	AmpC inh det	LT uptake inh	AmpC inh no det
COc1ccc(OC)c(C2CC(=O)N3CN(c4ccc(C)c(Cl)c4)CSC3=C2C#N)c1 (stereo not drawn)	>57	11%	-15%	-8%
CCNC(C)(C)[C@@H](SS)c1ccc(Br)cc1	>57	-1%[5.75 µM]	-15%[8 µM]	-5%[5.75 µM]
CCOC(=O)C1CCCN(c2c(N3CCc4ccccc4C3)c(=O)c2=O)C1 (stereo not drawn)	>57	12%	18%	4µM*[single pt active]
Cn1c(C(=O)NCCN2CCN(c3ccccc3F)CC2)cc2c(=O)n(C)c3ccccc3c21	>57	16%	-6%	4µM*[single pt active]
CN1CCN(c2ncc3nc(-c4cccs4)c(=O)n(Cc4ccc(F)cc4)c3n2)CC1	>57	-1%	?	106%
O=C(O)c1ccccc1Nc1cccc(OCc2ccc3ccccc3n2)c1	>57	-2%	16µM*!	16µM*![single pt active]
Cc1cc(NC(=O)CSc2nc(-c3ccc(F)cc3)cs2)no1	>57	-3%	-2%	-13%
O=C(NCC1CCCO1)C1CCN(S(=O)(=O)N2CCCC2)CC1 (stereo not drawn)	>57	2%	8%	-3%
COC(=O)CN1C(=O)COc2ccc(Cl)cc21	>57	17%	3%	4µM*[single pt active]
Cc1cccc(N2CCN(C(=O)C3CCN(c4nnc(-n5cccc5)s4)CC3)CC2C)c1 (stereo not drawn)	>57	5%	7.9µM*	105%
Cc1ccc2nc(NC(=O)C3CCCN(S(=O)(=O)c4cccnc4)C3)sc2c1 (stereo not drawn)	>57	13%	-30%	4µM*[single pt active]
O=C(/C=C/c1ccccc1)N1CCCC1CO (stereo not drawn)	.	.	-7%[8 µM]	.
COc1ccc(-c2cc(CCCC(=O)NCCc3ccc(OC)cc3OC)no2)cc1	>57	15%	.	40%
CCOC(=O)N1CCC(NC(=O)c2ccc(CS(=O)(=O)c3ccc(OC)cc3)o2)CC1	>57	13%	7%	4µM*[single pt active]
COc1ncc2nc(-c3cc(F)cc(F)c3)c(=O)n(C[C@H]3CCCO3)c2n1	>57	2%	-9%	11%
Cc1ccc(N=Nc2c(O)ccc3cc(S(=O)(=O)O)ccc23)cc1	>57	-5%[5.75 µM]	-14%[8 µM]	-1%[5.75 µM]
COCC(=O)N1CCC2(CCCN(c3ncccn3)C2)CC1	>11	-5%	-2%	12%
COc1ccc(C(C)N2CC34C=CC(O3)C(C(=O)OCC(C)C)C4C2=O)cc1 (stereo not drawn)	>57	15%	-9%	4µM*[single pt active]
Cn1c(=O)c2c(nc(N/N=C\c3ccccc3C(=O)O)n2C)n(C)c1=O	>57	-2%[5.75 µM]	-6%[8 µM]	10%[5.75 µM]
COCCOC(=O)c1[nH]c2c(c1C)C(=O)CC(c1cc(OC)ccc1OC)C2 (stereo not drawn)	>57	13%	3%	23%
O=c1c(-c2ccc(F)cc2)nc2cnc(N3CCNCC3)nc2n1-c1ccccc1	>57	8%	?	94%
Cc1cc(C)cc(NS(=O)(=O)c2ccc3[nH]cc(C(=O)NCc4ccco4)c(=O)c3c2)c1	>57	-2%	?	13µM*[single pt active]
Cn1nc(-c2ccc(Cl)cc2)c2cc(C(=O)NCC3CCCO3)sc21 (stereo not drawn)	>57	8%	?	150%
O=c1cc(-c2ccccc2O)oc2c(O)c(O)ccc12	?	-7%	?	?
CCN(CC)CCNC(=O)Cn1nc(Cc2cccnc2)c2ccccc2c1=O	>57	12%	?	4µM*[single pt active]
SMILES	SmPrx2 inh	AmpC inh det	LT uptake inh	AmpC inh no det
CN(C)c1oc(-c2ccccc2Cl)nc1C#N	.	-6%	1%	1%
CC(C)CCSc1nnc(Cn2c(=O)sc3ccccc32)n1C	>57	14%	-13%	4µM*[single pt active]
CCOC(=O)N1CCC(NC(=O)c2ccc(CS(=O)(=O)c3ccccc3C)o2)CC1	>57	11%	-3%	4µM*[single pt active]
Cc1csc(NC(=O)CCCSc2nc3ccccc3s2)n1	>57	2%	-18%	1%
COC(=O)c1ccc2c(=O)n(Cc3ccco3)c(SCC(=O)Nc3ccc(C)c(Cl)c3)nc2c1	>57	-2%	-4%	13µM*
CN(C)[C@@H]1C(=O)C(C(N)=O)=C(O)[C@]2(O)C(=O)C3=C(O)c4c(O)cccc4[C@](C)(O)[C@H]3C[C@@H]12	>57	-10%[5.75 µM]	-12%[8 µM]	-10%[5.75 µM]
Cc1ccc(S(=O)(=O)CCC(=O)c2ccc(O)cc2O)cc1	.	7%	13µM*	13µM*
CC(=O)NCCNc1ccnc(-c2ccccc2C(F)(F)F)n1	>57	7%	?	14%
CC(C)[C@H](CO)Nc1nc(Nc2cccc(Cl)c2)c2ncn(C(C)C)c2n1	>57	13%	13µM*	107%
O=C(O)C(Oc1nc(=S)[nH]c(=S)[nH]1)(c1ccc(Cl)cc1)c1ccc(Cl)cc1	>57	-3%[5.75 µM]	-4%[8 µM]	-6%[5.75 µM]
O=C(NCCc1c[nH]c2ccccc12)c1ccc(S(=O)(=O)NCc2ccco2)cc1	>57	-4%	-28%	16µM*
O=C(NCc1cccnc1)C1c2ccccc2C(=O)N1C1CCCC1 (stereo not drawn)	>57	14%	-5%	4µM*[single pt active]
C[N+]1(C)CCO[C@@](O)(c2ccc(-c3ccc([C@]4(O)C[N+](C)(C)CCO4)cc3)cc2)C1	>57	-5%	0%	-6%
Cc1ccn2cc(C(=O)Nc3ccccc3N3CCOCC3)nc2c1	>57	-3%	?	38%
O=C(CCOc1ccccc1)OCC(=O)c1cc2ccccc2o1	>57	-3%	-5%	0.63µM*
COc1ccc(OC)c(C2CC(=O)c3c([nH]c(C(=O)OC(C)C)c3C)C2)c1 (stereo not drawn)	>57	11%	?	2.5µM*[single pt active]
O=[N+]([O-])c1ccc(CCO)cc1	.	9%	19%	-5%
COc1ccc(NC(=O)NCCN2CCc3ccccc3C2)cc1	>57	-7%	-8%	6%
N#Cc1c(C(F)(F)F)cc(C2CC2)[nH]c1=O	>57	15%	-11%	4µM*[single pt active]
CC1(C)S[C@@H]2[C@H](NC(=O)Cc3ccccc3)C(=O)N2[C@@H]1C(=O)O	>57	-3%[5.75 µM]	-1%[8 µM]	5%[5.75 µM]
CC(C)c1ccc2oc(-c3cc(N)ccc3O)nc2c1	.	-2%	13µM*	-7%
CCOC(=O)c1ccc(NC(=O)C2CCN(S(=O)(=O)c3ccccc3)CC2)cc1	>57	10%	4µM*	6%
Cn1c(=O)c2cc(S(=O)(=O)NC(Cc3ccccc3)C(=O)NCc3ccco3)ccc2n(C)c1=O (stereo not drawn)	>57	10%	-4%	4µM*[single pt active]
C=CS(=O)(=O)c1ccc(Oc2ccc(S(=O)(=O)C=C)cc2)cc1	?	2%	4µM*	15%
CC1(C)S[C@@H]2[C@H](NC(=O)C3(N)CCCCC3)C(=O)N2[C@@H]1C(=O)O	>57	0.01µM*	-27%[8 µM]	0.01µM*
SMILES	SmPrx2 inh	AmpC inh det	LT uptake inh	AmpC inh no det
Cc1ccc(CCNC(=O)C2CCCN(S(=O)(=O)c3cnc[nH]3)C2)cc1 (stereo not drawn)	>57	5%	-1%	2%
CC1=C2[C@@H]3OC(=O)[C@H](C)[C@H]3CC[C@@]2(C)C=CC1=O	>57	0%	6%	-6%
COC(=O)c1cc(NC2c3ccccc3C(=O)N2c2cccnc2)cc(C(=O)OC)c1 (stereo not drawn)	>57	13%	5%	4µM*[single pt active]
CCC(c1nnnn1Cc1ccco1)N(CCc1ccccc1)Cc1cc2cc(C)ccc2[nH]c1=O (stereo not drawn)	>57	1%	-18%	16%
CCOc1ccc2nc(NC(=O)Nc3cccs3)sc2c1	>57	10%	?	3.2µM*[single pt active]
CCOc1ccc(-n2c(Cc3cc(=O)[nH]c(=O)[nH]3)nnc2SCC)cc1	>57	15%	-9%	3%
O=C(Cn1ncc2c1-c1ccccc1OC2)N(Cc1ccco1)C1CCCCC1	>57	11%	-11%	81%

Screens: PubChem BioAssay, National Center for Advancing Translational Sciences (NCATS)
